Results published in PubChem BioAssay (EPA / NIEHS).
Values joined by “and” are separate entries in the source; they are usually repeats but may differ in a detail not shown here. Equal entries are not always repeated. Records with an inconclusive call do not appear. More than one record can exist for a structure, and the calls need not agree. Active and inactive are the calls of the source. Rule for the calls, unless noted: active = hit-call score of the fitted dose curve at least 0.9, where 1 is the maximum; inactive = score below 0.9.

What was measured:
[1] = test system: DIO3 (gene 1735); assay: CCTE_GLTED_hDIO3: CCTE's human Deiodinase 3 (DIO3) Inhibition Assay, Great Lakes Toxicology and Ecology Division (GLTED) Lab (AID 2284055; active = hit-call score of the fitted dose curve at least 0.9, where 1 is the maximum;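 note: potency is for inhibition seen as loss of released iodide signal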)
In short: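 Steps: incubate adenovirus-produced hDIO3 with chemical for 3 hours; detect freed iodide via cerium-arsenic Sandell-Kolthoff colorimetry; compare with DMSO baseline.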

[2] = CCTE_Shafer_MEA_dev_interburst_interval_mean: CCTE's Neural Network Formation Assay for Mean Interburst Interval, Shafer Lab (AID 2284046);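 note: well-mean interburst interval of bursting electrodes as AUC over four recording days; curve fitted for decrease in interburst interval relative to DMSO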
In short: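 Rat cortical neurons, 1.5 x 10^5 cells/well, 48-well MEA; compound from day 0 through DIV 12, media and treatment renewed DIV 5/9. Recordings DIV 5, 7, 9, 12; well-mean interburst interval → trapezoidal AUC, loss direction vs DMSO.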

[3] = CCTE_Shafer_MEA_dev_inter_network_spike_interval_mean: CCTE's Neural Network Formation Assay for Mean Inter-network Spike Interval, Shafer Lab (AID 2284047)
In short: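 Primary rat cortical neurons on PEI-coated 48-well MEAs (16 electrodes/well) were exposed from plating day 0 to DIV 12, with dosing renewed at DIV 5 and 9. Recordings at DIV 5, 7, 9, 12 were collapsed by trapezoidal AUC, loss-of-signal fit vs DMSO.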

[4] = CCTE_Shafer_MEA_dev_network_spike_number: CCTE's Neural Network Formation Assay for Number of Network Spikes, Shafer Lab (AID 2284048);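 note: synchronized bursts across electrodes counted on days 5 7 9 12 and integrated as AUC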;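 for AC50: fit as a loss of signal meaning fewer network spikes than DMSO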
In short: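 Rat cortical primary cultures on 48-well MEA (16 electrodes/well); continuous exposure DIV 0–12, full medium and treatment exchange DIV 5, 9. Readout: network spike count, AxIS adaptive detection, recordings DIV 5/7/9/12 collapsed to AUC; loss-of-signal fit, DMSO baseline.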

[5] = CCTE_Shafer_MEA_dev_network_spike_peak: CCTE's Neural Network Formation Assay for Mean Number of Electrodes in Network Spike, Shafer Lab (AID 2284049);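 for AC50: fitted for loss of signal meaning fewer electrodes in network spikes than DMSO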
In short: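 Network-spike peak electrode count from recordings on days 5, 7, 9 and 12 was combined as trapezoidal area under the curve. Rat cortical cultures were treated continuously from plating, with compound renewed at each feed (DIV 5, 9); fits versus DMSO.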

[6] = CCTE_Shafer_MEA_dev_spike_duration_mean: CCTE's Neural Network Formation Assay for Mean Spike Duration, Shafer Lab (AID 2284051);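 note: mean network spike duration pooled as area under curve over DIV 5 to 12 recordings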;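 for AC50: potency for a decrease in mean network spike duration versus DMSO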
In short: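 Rat cortical primary cultures, 48-well MEA (16 electrodes/well); compound from plating, renewed DIV 5, 9. Network spike duration (AxIS adaptive detector) recorded DIV 5/7/9/12, combined as trapezoidal AUC; loss direction vs DMSO.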

[7] = CCTE_Shafer_MEA_dev_network_spike_duration_std: CCTE's Neural Network Formation Assay for Standard Deviation of Network Spike Duration, Shafer Lab (AID 2284052);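 note: area under curve of spike duration SD across recording days 5 to 12; hits are decreases in network spike duration SD versus DMSO vehicle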
In short: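 Rat cortical cultures, 1.5 x 10^5 cells/well, exposed continuously from plating to DIV 12 with media/compound renewal at DIV 5, 9. Spontaneous activity recorded DIV 5/7/9/12, AxIS adaptive spike detector; AUC across days; negative direction vs DMSO.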

[8] = CCTE_Shafer_MEA_dev_per_network_spike_spike_number_mean: CCTE's Neural Network Formation Assay for Mean Number of Spikes in a Network Spike, Shafer Lab (AID 2284053);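 for AC50: fitted as decrease in spikes per network spike relative to DMSO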
In short: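 Rat cortical primary cultures on 48-well MEA; compound from day 0, re-dosed with full media change DIV 5, 9. Recorded DIV 5, 7, 9, 12; spikes in 0.05 s window at network-spike peak ÷ total network spikes; AUC; loss vs DMSO.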

[9] = CCTE_Shafer_MEA_dev_per_network_spike_spike_percent: CCTE's Neural Network Formation Assay for Percent of Spikes in a Network Spike, Shafer Lab (AID 2284054)
In short: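 Read-out: percent of spikes falling in a 0.05 s window at network-spike peak, from spontaneous MEA recordings on days 5, 7, 9 and 12; trapezoidal AUC; loss of signal versus DMSO. Rat cortical cultures, compound present throughout.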

[10] = CCTE_Shafer_MEA_dev_LDH: CCTE's Lactate Dehydrogenase Assay for Cytotoxicity in the Neural Network Formation Assay, Shafer Lab (AID 2284068; active = hit-call score of the fitted dose curve at least 0.9, where 1 is the maximum;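 note: exposure for twelve days from plating with re-dosing on DIV 5 and 9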)
In short: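 Rat cortical primary neurons, MEA culture; dosing day 0–12, full medium plus compound exchange DIV 5, 9. Read-out: LDH enzyme activity, spectrophotometric. DMSO = negative control/baseline; signal loss → cytotoxicity.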

[11] = CCTE_Shafer_MEA_dev_AB: CCTE's Alamar Blue Assay for Cytotoxicity in the Neural Network Formation Assay, Shafer Lab (AID 2284083; active = hit-call score of the fitted dose curve at least 0.9, where 1 is the maximum;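 note: resazurin reduction fluorescence as viability of cultured neurons; twelve days of exposure from plating with re-dosing on DIV 5 and 9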)
In short: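 Rat cortical primary cultures, 1.5 x 10^5 cells/well on MEA; continuous compound exposure over 12 days of network development, re-dosed with full medium change DIV 5 and 9. Alamar Blue fluorescence; loss of signal = cytotoxicity vs DMSO baseline.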

[12] = CCTE_Shafer_MEA_dev_mutual_information_norm: CCTE's Neural Network Formation Assay for Mutual Information Normalization, Shafer Lab (AID 2284091);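 for AC50: mutual information between electrodes summarised as area under curve across four recording days; potency is for a decrease in mutual information relative to DMSO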
In short: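 Neurons from rat cortex were seeded at 1.5 x 10^5 cells/well onto PEI-coated MEAs in a laminin drop, then exposed to compound from day 0 for twelve days. Network recordings on four days gave mutual information, summarised by AUC relative to DMSO.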

[13] = CCTE_Shafer_MEA_dev_correlation_coefficient_mean: CCTE's Neural Network Formation Assay for Mean Correlation Coefficient, Shafer Lab (AID 2284093);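 for AC50: well mean pairwise spike train correlation integrated as AUC over recording days 5 to 12; potency fitted for loss of correlation relative to DMSO vehicle wells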
In short: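 Rat cortical cultures, 1.5 x 10^5 cells/well, dosed from day 0 for 12 days. Spontaneous spikes recorded DIV 5/7/9/12; electrode-pair correlation coefficients averaged, AUC taken. Fit in loss direction vs DMSO.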

[14] = UKN5_HCS_SBAD2_cell_viability: Viability Assessment in the University of Konstanz (UKN) Leist Lab Neurite Outgrowth Assay in human iPSC-derived immature Dorsal Root Ganglia Neurons (UKN5) (AID 2284056)
In short: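 iPSC-derived immature peripheral neurons (SBAD2) seeded on Matrigel with CHIR99021, SU5402 and DAPT, dosed 1 h later for 24 h. Viability from Hoechst H-33342 and calcein-AM live staining, high-content imaging; bidirectional fit versus DMSO.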

[15] = UKN5_HCS_SBAD2_neurite_outgrowth: University of Konstanz (UKN) Leist Lab Neurite Outgrowth Assay in human iPSC-derived immature Dorsal Root Ganglia Neurons (UKN5) (AID 2284070); settings: actives raise or lower the signal
In short: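 Neurite outgrowth is quantified as calcein-AM-labelled neurite area in human iPSC-derived peripheral neurons treated for 24 h, starting 1 h after plating in medium with CHIR99021 (1.5 uM), SU5402 (5 uM) and DAPT (5 uM).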

[16] = CCTE_Shafer_MEA_acute_LDH: CCTE's Lactate Dehydrogenase Assay for Cytotoxicity in the Neural Acute Assay, Shafer Lab (AID 2284086; active = hit-call score of the fitted dose curve at least 0.9, where 1 is the maximum;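 note: active means LDH release rises above DMSO vehicle level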)
In short: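 Cytotoxicity readout: spectrophotometric LDH activity in supernatant of rat primary cortical neurons, post-plating day 13 or 15, sampled after 40 min compound exposure; signal gain relative to DMSO baseline.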

[17] = UKN2_HCS_IMR90_neural_migration: University of Konstanz (UKN) Leist Lab Neural Crest Cell Migration Assay in human induced IMR90 Pluripotent Stem Cells (UKN2) (AID 2284204); settings: actives raise or lower the signal
In short: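 Stopper-exclusion migration (cMINC), human iPSC-derived neural crest cells; N2-S + EGF/FGF; compound added 24 h post-stopper removal, 24 h exposure. Readout: calcein-AM/Hoechst 30 min, HCS fluorescence imaging; bidirectional fitting, DMSO baseline.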

[18] = UKN4_HCS_LUHMES_neurite_outgrowth: University of Konstanz (UKN) Leist Lab Neurite Outgrowth Assay in human LUHMES cells (UKN4) (AID 2284206); settings: actives raise or lower the signal
In short: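 Neurite area in dopaminergic-model LUHMES neurons is measured by high-content imaging of calcein-AM after 24 h treatment starting shortly after day-2 replating; Hoechst staining tracks viability.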

[19] = IUF_NPC1b_proliferation_BrdU_72hr: Leibniz Research Institute for Environmental Medicine (IUF) 72-hour Neural Progenitor Cell Bromodeoxyuridine (BrdU) Proliferation Assay (NPC1b) (AID 2284207)
In short: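 Luminescent BrdU ELISA measured DNA synthesis during the last 16 h of a 72 h exposure of primary human neural progenitor spheres grown with EGF and FGF. Signal was fitted relative to DMSO controls.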

[20] = CCTE_Shafer_MEA_acute_AB: CCTE's Alamar Blue Assay for Cytotoxicity in the Neural Acute Assay, Shafer Lab (AID 2284069; active = hit-call score of the fitted dose curve at least 0.9, where 1 is the maximum;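 note: active compounds lower the viability signal compared with DMSO wells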)
In short: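 Read-out: resazurin fluorescence (ex 544, em 590 nm) after CTB reagent at 1:6 dilution in fresh media. Cells: primary rat cortical neuron networks, DIV 13 or 15, chemically exposed on MEA plates; DMSO as negative control/baseline.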

Measured: AC50

CCCCCCCC/C=C\CCCCCCCC(=O)OCCO
active: [1] 14 µM

CCCCCCCC/C=C\CCCCCCCC(=O)O
active: [1] 29.8 µM

CN(C)c1ccc(C(=N)c2ccc(N(C)C)cc2)cc1
inactive: [3]
active: [2] 2.95 µM | [4] 1.35 µM | [5] 2.88 µM | [6] 2.42 µM | [7] 1.73 µM | [8] 2.39 µM | [9] 1.63 µM | [10] 3.2 µM | [11] 4.33 µM | [12] 0.975 µM | [13] 1.71 µM

Nc1ncn([C@@H]2O[C@H](CO)[C@@H](O)[C@H]2O)c(=O)n1
inactive: [2] | [3] | [4] | [5] | [6] | [7] | [8] | [9] | [14] | [10] | [16] | [12] | [13] | [17]
active: [4] 2.26 µM | [5] 4.18 µM | [6] 4.17 µM | [8] 2.56 µM | [9] 4.31 µM | [10] 5.16 µM | [15] 10 µM | [11] 5 nM and 15 µM | [12] 1.39 µM | [13] 2.91 µM | [18] 13 µM | [19] 0.253 µM

O=C(C=Cc1ccccc1)OCc1ccccc1
active: [1] 5.5 µM

CO[Si](OC)(OC)c1ccccc1
inactive: [20] | [16]

CC/C=C\C/C=C\C/C=C\CCCCCCCC(=O)O
active: [1] 13.1 µM

O=S1(=O)OC(c2ccc(O)cc2)(c2ccc(O)cc2)c2ccccc21
active: [1] 100 µM

CCN(CCC#N)c1ccc(N=Nc2c(Cl)cc([N+](=O)[O-])cc2Cl)cc1
active: [1] 63.7 µM

FC(F)=C(F)OC(F)(F)C(F)(F)C(F)(F)F
inactive: [2] | [3] | [4] | [5] | [6] | [7] | [8] | [9] | [12] | [13]

N[C@H]1C(O)O[C@H](CO)[C@H](O)[C@@H]1O (stereo not given in full)
active: [5] 25.4 µM | [6] 25.3 µM | [8] 25.6 µM | [9] 27.4 µM | [10] 15 µM | [11] 2.98 µM | [13] 25.4 µM
inactive: [2] | [3] | [4] | [7] | [12]

Oc1ccc(Cl)cc1Cc1cc(Cl)ccc1O
active: [1] 57.3 µM

CC=C1CC2C=CC1C2 (stereo not given)
active: [1] 47.9 µM
